Here are results for 39 molecules from PubChem BioAssay (NCATS).

Results filed as inconclusive are left out. A call without a number means that no potency is given here. Unmarked numbers belong to inactive results. Activity calls are given as the source filed them. Calls follow the shape of the dose curve; as a rule, active = well fitted inhibition curve with a large enough effect; inconclusive = small, poorly fitted or top-dose-only effect; inactive = flat fitted curve, though single readings scatter.
Potency is read from the fitted curve at half-maximal effect.

This test in a line: P-glycoprotein substrates identified in KB-8-5-11 adenocarcinoma cell line, qHTS therapeutic library screen (AID 1346987). Also: nearly all actives have a fitted effect of over 65% in size. The note with it: KB-8-5-11 (P-gp overexpressing) viability, CellTiter-Glo, 72 h; series mostly up to 44.5 µM. An outline of the steps:
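Compounds are pinned in dose-response onto KB-8-5-11 cells (500 cells/well, colchicine-free medium) and left 72 h at 37 degree C. CellTiter-Glo luminescence then yields AC50 values.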
On to `CC1(C)C2CC=C(COC3OC(COC4OCC(O)(CO)C4O)C(O)C(O)C3O)C1C2` (centres undefined), for which the Potency result is “inactive”. Turning to `C[C@H]1CC(=O)Nc2cccc(-c3cnn(C(C)(C)C)c3)c2N1`, the Potency result was “inactive”. Take `Nc1ncnc2c1nc(N)n2[C@@H]1O[C@H](CO)[C@@H](O)[C@H]1O`: the Potency is 1.16 µM (active).

With `CC1(CCOC2OC(CO)C(O)C(O)C2O)CCC23OC2(C1)C(O)CC1C(C)(C(=O)O)CCCC13C` (centres undefined), the Potency entry is “inactive”. Consider `CC1=C(C)C(=O)OC(C(C)C2CCC3C4CC=C5CC(OC6OC(COC7OC(CO)C(O)C(O)C7O)C(O)C(O)C6O)CC(O)C5(C)C4CCC23C)C1` (centres undefined), for which the Potency result is “inactive”. Still for that read-out and setting: the result for `CC[C@@H](N)CNc1ccnc(-c2cc(-c3cnn(C)c3)ccc2O)n1` reads 5.17 µM (active). Take `C=C1CCC2C(C)(C(=O)O)CCCC2(C)C1CCC(C)CC(=O)O` (centres undefined): the Potency entry is “inactive”.

Regarding `C=C1CCC2C(C)(C)C(O)CCC2(C)C1CCC(C)CCOC(C)=O` (centres undefined), the Potency result was “inactive”. On the same count and under the same terms, the result for `CC(/C=C/C1=CC2=CC(=O)C(C)(O)C(O)C2=CO1)=C\C(C)CCO` (centres undefined) reads “inactive”.

On to `C/C=C(\C)C(=O)O[C@@H]1CC2[C@@H](CC=C3C[C@@H](O[C@H]4C[C@H](OC)[C@H](O[C@H]5C[C@H](OC)[C@H](O[C@@H]6O[C@H](C)[C@@H](O[C@H]7C[C@H](OC)[C@H](O[C@@H]8O[C@H](CO)[C@@H](O)[C@H](O)[C@H]8O)[C@@H](C)O7)[C@H](OC)[C@H]6O)[C@@H](C)O5)[C@@H](C)O4)CC[C@@]32C)[C@@]2(O)CC[C@H](C(C)=O)[C@@]12C` (some centres undefined), for which the outcome was “inactive [at 9.29 µM]”. With `CC1=CC(=O)C2C(C)(C)CCC[C@]2(C)[C@H]1CO` (some centres undefined), the Potency result was “inactive”. Same read-out and setting: for `COc1ccc(N(C)c2nc(C)nc3ccccc23)cc1` the value was 0.0065 µM (active). On the same count and under the same terms, the result for `NCc1ccc(Nc2ncc(F)c(Nc3ccccc3)n2)cc1` reads 5.8 µM (active); that for `CC(C)=CCC[C@](C)(O)[C@H]1CC[C@]2(C)[C@@H]1[C@H](O)CC1[C@@]3(C)CC[C@H](O)C(C)(C)[C@@H]3[C@@H](O[C@@H]3O[C@H](CO)[C@@H](O)[C@H](O)[C@H]3O[C@@H]3O[C@H](CO)[C@@H](O)[C@H](O)[C@H]3O)C[C@]12C` (some centres undefined), “inactive”. Take `C[C@@H]1O[C@@H](O[C@H]2[C@H](OC(=O)[C@]34CCC(C)(C)C[C@H]3C3=CCC5[C@@]6(C)C[C@H](O)[C@H](O[C@@H]7O[C@H](CO)[C@@H](O)[C@H](O)[C@H]7O)[C@@](C)(CO)C6[C@H](O)C[C@@]5(C)[C@]3(C)CC4)OC[C@H](O)[C@@H]2O)[C@H](O)[C@H](O)[C@H]1O[C@@H]1OC[C@@H](O)[C@H](O[C@@H]2OC[C@](O)(CO)[C@H]2O)[C@H]1O` (some centres undefined): the activity change, negative = cytotoxicity was 6.69% [at 9.29 µM].

On to `COc1cc2oc(-c3ccc(O)cc3O)cc2c(OC)c1CC=C(C)C`, for which the Potency result is “inactive”. Take `CC1OC(OC2C(C)OC(OC3C(O)C(CO)OC(O[C@H]4CC[C@@]5(C)C(CC[C@]6(C)C5CC=C5C7[C@@H](C)[C@H](C)CC[C@]7(C(=O)O)CC[C@]56C(=O)O)C4(C)C)C3O)C(O)C2O)C(O)C(O)C1O` (some centres undefined): the outcome was “inactive [at 9.29 µM]”. `COc1ncc(Nc2ncc([C@H](C)N3CCN(S(C)(=O)=O)CC3)cc2-c2nc(C)nc(N)n2)cc1F`: the Potency was 9.2 µM (active). Same read-out and setting: the result for `CC(Nc1ncnc2nc[nH]c12)c1cc2cccc(Cl)c2c(=O)n1-c1ccccc1` (centres undefined) reads “inactive”; that for `Cc1nc([C@](C)(O)CO)sc1-c1cnc(N)c(O[C@H](C)c2cc(F)ccc2-n2nccn2)c1`, 11.6 µM (active). Still for that read-out and setting: for `CC[C@H](C)[C@H](NC(=O)[C@H]([C@@H](C)CC)N(C)C(C)=O)C(=O)N[C@H](C(=O)N[C@@H](CC(C)C)C(=O)[C@@]1(C)CO1)[C@@H](C)O` the value was 2.59 µM (active); for `C=C1CCCC2(C)CC3(OC)OC(=O)C(C)=C3CC12` (centres undefined), “inactive”; for `CO[C@H]1/C=C\O[C@@]2(C)Oc3c(C)c(O)c4c(O)c(c5c(nc6cc(C)ccn65)c4c3C2=O)NC(=O)/C(C)=C\C=C/[C@H](C)[C@H](O)[C@@H](C)[C@@H](O)[C@@H](C)[C@H](OC(C)=O)[C@@H]1C`, “inactive”. With `Cc1cc(NC(=O)Nc2ccc(F)c(F)c2)n(-c2ccccc2)n1`, the Potency entry is “inactive”. The same measure, in the same setting: the result for `CCOc1cc2ncc(C#N)c(Nc3ccc(F)c(Cl)c3)c2cc1NC(=O)/C=C/CN(C)C` reads 3.26 µM (active). Take `C[C@@H]1O[C@@H](O[C@H]2[C@H](O)[C@@H](O[C@@H]3O[C@H](CO)[C@@H](O)[C@H](O[C@@H]4O[C@H](CO)[C@@H](O)[C@H](O)[C@H]4O)[C@H]3O)[C@H](O[C@H]3CC[C@@]4(C)C(=CC[C@@H]5C4CC[C@@]4(C)C5C[C@@H]5OC6(CC[C@@](C)(CO[C@@H]7O[C@H](CO)[C@@H](O)[C@H](O)[C@H]7O)O6)[C@@H](C)[C@@H]54)C3)O[C@@H]2CO)[C@H](O)[C@H](O)[C@H]1O` (some centres undefined): the activity change, negative = cytotoxicity was 3.17% [at 9.29 µM]. In the case of `CC(C)/C=C1\NC(=O)C(C(C)C)n2c1nc1c(c2=O)C=CC=CO1` (centres undefined), the Potency entry is “inactive”. On the same count and under the same terms, the result for `CC(C)c1c2cc(-c3ccnc(NC4CCC(NC5CCOCC5)CC4)n3)ccc2nn1C` (centres undefined) reads 1.84 µM (active); that for `OCc1ccc(O[C@@H]2O[C@H](CO)[C@@H](O)[C@H](O)[C@H]2O)cc1`, “inactive”. Consider `Cc1ccc(NC(=O)c2ccc(CN3CC[C@H](N(C)C)C3)c(C(F)(F)F)c2)cc1Nc1nccc(-c2cncnc2)n1`, for which the Potency result was “inactive”. Same read-out and setting: the result for `O=C(c1ccccc1)c1ccc2nc(NC(=O)c3csc(C4CCN(c5ncnc6ccsc56)CC4)n3)[nH]c2c1` reads 5.8 µM (active); that for `CC(C)c1nnc(-c2ccc(-c3ccccc3)nc2)n1-c1cccc2nonc12`, “inactive”. The same measure, in the same setting: the result for `CCCCc1nc2cc(/C=C/C(=O)NO)ccc2n1CCN(CC)CC` reads 3.26 µM (active). On to `O=C(Nc1ccc(S(=O)(=O)Nc2nccs2)cc1)C(c1ccccc1)c1ccccc1`, for which the Potency result was “inactive”. For `C[C@@H]1O[C@@H](O[C@H]2[C@H](OC(=O)[C@]34CCC(C)(C)C[C@H]3C3=CCC5[C@@]6(C)C[C@H](O)[C@H](O[C@@H]7O[C@H](CO)[C@@H](O)[C@H](O)[C@H]7O)[C@@](C)(CO)C6[C@H](O)C[C@@]5(C)[C@]3(C)C[C@H]4O)OC[C@H](O)[C@@H]2O)[C@H](O)[C@H](O)[C@H]1O[C@@H]1OC[C@@H](O)[C@H](O[C@H]2OC[C@](O)(CO)[C@H]2O)[C@H]1O` (some centres undefined), the activity change, negative = cytotoxicity was 4.28% [at 9.29 µM]. Regarding `CCN(CC)CCN(Cc1ccc(-c2ccc(C(F)(F)F)cc2)cc1)C(=O)Cn1c(SCc2ccc(F)cc2)nc(=O)c2c1CCC2`, the Potency is 18.4 µM (active). In the case of `COc1c2ccoc2cc2oc(CO[C@@H]3O[C@H](CO)[C@@H](O)[C@H](O)[C@H]3O)cc(=O)c12`, the Potency result was “inactive”. Take `CC1(C)CC[C@]2(CO[C@@H]3O[C@H](CO)[C@@H](O)[C@H](O)[C@H]3O)[C@@H](O)C[C@]3(C)C(=CCC4[C@@]5(C)CC[C@H](O[C@@H]6O[C@H](CO[C@@H]7O[C@H](CO[C@@H]8OC[C@@H](O)[C@H](O)[C@H]8O)[C@@H](O)[C@H](O)[C@H]7O)[C@@H](O)[C@H](O)[C@H]6O)C(C)(C)C5CC[C@]43C)[C@@H]2C1` (some centres undefined): the activity change, negative = cytotoxicity was 1.76% [at 9.29 µM]. Consider `O=C1N=C(N2CCOCC2)CN1c1ccc(Cl)cc1`, for which the Potency entry was “inactive”.
